Screening results deposited in PubChem BioAssay by National Center for Advancing Translational Sciences (NCATS).
Most compounds without a hit are left out; they make up all but 6.9% or so of the library.
Giardia kill = Giardia lamblia killing. 0.15% of 340,000 active. Giardia lamblia trophozoite viability. activity change, % at 7.66 µM, hits read low; in the data active = activity change below about -80%; inconclusive = between about -30% and that limit;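 also: parasites exposed to compound for two days anaerobically before the ATP read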
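Luminescent ATP signal served as the viability read-out, measured 15-30 min after adding ATP detection reagent to trophozoites that had been incubated with compounds for 48 hrs at 37 deg C anaerobically at 100 cells/well.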
Vif-A3F inh = inhibitors of Vif-A3F interaction | Potency, µM (series often up to 46.1 µM) | HeLa A3F-eYFP + Vif (tagged APOBEC3F with the HIV-1 protein that degrades it), YFP fluorescence increase | 0.2% of 390,000 active | AID 602313; also: nearly all actives have a fitted effect of over 65% in size
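Fluorescence increase (Ex 488/Em 500-530) after overnight compound treatment at 37 deg C flags inhibition of Vif-driven A3F-eYFP loss in stable HeLa A3F-eYFP/Vif cells seeded overnight beforehand.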
MCF10A rerep = DNA re-replication induction in MCF 10a cells. MCF 10A DNA re-replication, Hoechst nuclear intensity, 48 h. Potency, µM (titrated, usually from 46.1 µM), usual class: activators. 2.9% of 350,000 active. AID 624296; also: nearly all actives have a fitted effect of over 50% in size
IL1B secr inh = blocks inflammasome-driven IL-1 beta release. AID 743279. 4.7% of 360,000 active. THP-1 LPS/ATP IL-1B secretion, AlphaLISA, 16 h; stronger effect = lower value. activity change, % at 57.5 µM; in the data active = activity change below about -50%; inconclusive = mostly about -30% to -49%
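THP-1 cells pretreated 1 hr with compounds (up to 57.5 uM final), then stimulated with LPS (250 ng/mL final) plus ATP (1.25 mM final); secreted IL-1B measured by AlphaLISA after 16 hr, decreased signal indicating inhibition.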
SW480 rereplic = induces DNA re-replication in SW480 colon adenocarcinoma cells; SW480 DNA re-replication, Hoechst DNA content imaging, 48 h; Potency, µM (doses to about 46.1 µM), usual class: activators; 1.8% of 340,000 active; AID 624297; also: nearly all actives have a fitted effect of over 55% in size
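Image-based DNA-content assay: after two days of treatment, nuclei were labelled with the DNA dye Hoechst and imaged, and hits were compounds raising the count of nuclei showing high fluorescence intensity.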
Vif-A3G inh = blocks the Vif interaction with human APOBEC3G. Q9HC16. HeLa A3G-eYFP + Vif (tagged APOBEC3G with the HIV-1 protein that degrades it), YFP fluorescence, overnight. Potency, µM (top dose mostly 46.1 µM), hits mostly inhibitors. 0.076% of 410,000 active. AID 602310; also: nearly all actives have a fitted effect of over 60% in size
Target sequence (Q9HC16 whole entry, looked up): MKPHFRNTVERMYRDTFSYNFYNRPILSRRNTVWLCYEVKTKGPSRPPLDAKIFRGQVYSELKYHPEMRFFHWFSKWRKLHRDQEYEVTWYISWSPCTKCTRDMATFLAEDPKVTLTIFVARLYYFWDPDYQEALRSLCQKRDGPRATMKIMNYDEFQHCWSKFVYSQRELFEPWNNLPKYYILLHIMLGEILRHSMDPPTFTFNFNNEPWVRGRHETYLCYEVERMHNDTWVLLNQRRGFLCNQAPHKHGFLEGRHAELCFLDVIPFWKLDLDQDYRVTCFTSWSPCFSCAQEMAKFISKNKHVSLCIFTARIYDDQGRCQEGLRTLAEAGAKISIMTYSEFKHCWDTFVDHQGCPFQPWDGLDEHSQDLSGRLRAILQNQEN
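Read-out is eYFP fluorescence (Ex 488/Em 500-530) from Vif-expressing HeLa A3G-eYFP cells; more signal means A3G escaped Vif-mediated degradation. Cells plated overnight, compound pinned in, incubated overnight at 37 deg C.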
Hits are given with their value; n = inactive; u = inconclusive; x = no result given. Unless noted, calls follow the shape of the dose curve; as a rule, active = well fitted curve in the direction sought with a large enough effect; inconclusive = small, poorly fitted or top-dose-only effect, or another doubt; inactive = no such curve, though single readings can be large; an effect the other way counts as inactive or inconclusive.

SMILES	Giardia kill	Vif-A3F inh	MCF10A rerep	IL1B secr inh	SW480 rereplic	Vif-A3G inh
O=C(O)c1cn(-c2ccc(F)cc2)c2cc(N3CCNCC3)c(F)cc2c1=O	n	n	n	n	n	n
Cc1cc(C)c(CN2CCN(CCCn3ccc(NC(=O)OCc4ccccc4)nc3=O)CC2)c(C)c1	n	n	n	-54.7	u	n
COc1ccc(/C=C/c2c([N+](=O)[O-])c(=O)n(C)c(=O)n2C)c(OC)c1OC	n	n	u	-58.2	u	n
Cc1ccc(S(=O)c2ccc([N+](=O)[O-])c3nonc23)cc1 (configuration not stated)	x	22µM	x	u	x	u
CCn1c2ccccc2c2cc(CNCc3ccc(OC)cc3OC)ccc21	n	n	7.31µM	-88.3	u	n
CC(C)(C)c1ccc(-c2conc2N)cc1	n	n	18µM	n	u	n
Brc1ccc(OCc2nnnn2-c2ccccc2)cc1	n	n	u	-69	n	n
O=C(c1ccccc1NS(=O)(=O)c1ccc([N+](=O)[O-])cc1[N+](=O)[O-])N1O[C@@H]2C=C[C@H]1C2	n	n	u	-72	u	n
FC(F)(F)c1cccc(CN2CCC(c3cc(-c4cccs4)n[nH]3)CC2)c1	n	n	13µM	-217	u	n
COc1ccc2c(C)cc(Sc3nnnn3-c3ccccc3)nc2c1	n	n	n	-94.7	n	n
CCN(CC)S(=O)(=O)c1ccc(O)c(C(=O)OCC(=O)Nc2cc(C)c(C)cc2[N+](=O)[O-])c1	n	n	n	n	n	n
CCS(=O)(=O)c1cccc(C(=O)N2CCN(c3nc4c(C)ccc(Cl)c4s3)CC2)c1	n	n	x	x	x	n
CCn1cc(C(=O)OCC(=O)c2cc(C)n(-c3ccc(OC(F)F)cc3)c2C)c(=O)c2ccc(C)nc21	n	n	13µM	n	u	n
CCOc1ccc(N2CC(NC(=O)c3cc4ccccc4o3)CC2=O)cc1 (configuration not stated)	x	n	x	x	x	n
Cc1ccc(-n2[nH]c(C)c(/C=N/Nc3ccc([N+](=O)[O-])cc3[N+](=O)[O-])c2=O)cc1C	n	n	14.6µM	n	n	n
CC(=O)N1CCSc2ccc(S(=O)(=O)NCCc3ccc(C)cc3)cc21	n	n	n	u	n	n
COc1ccc(/C(O)=C/c2nc3ccccc3n(-c3ccccc3)c2=O)cc1	n	u	8.2µM	u	u	n
O=C(NCCN1CCC(n2c(=O)[nH]c3ccccc32)CC1)c1cc(F)cc(F)c1	x	x	x	-53.0	x	x
CCc1ccc(CN(C)C(=O)CCc2nc3ccccc3n(-c3ccc(OC)cc3)c2=O)cc1	n	n	u	-56.4	u	n
CCC(=O)N1CCc2cc(S(=O)(=O)NCCC(=O)Nc3ccc(C)cc3)ccc21	x	n	x	x	x	n
COc1cc2c(cc1OC)-c1cc(N3CCc4ccccc43)nc(=O)n1CC2	n	n	u	-66	n	n
O=C(c1ccccc1Cl)n1nc(-c2cccnc2)nc1NCc1ccc(F)cc1	x	n	x	x	x	n
COc1ccc(CC2C(=O)NC(C)C(=O)N(C)C3Cc4ccc(cc4)Oc4cc(ccc4O)CC(C(=O)NC(C)C(=O)NC(C)C(=O)N2C)N(C)C3=O)cc1 (configuration not stated)	n	n	u	-100	4.6µM	n
O=C(NCCc1ccccc1)c1ccc2c(c1)nc1n2CCOC1	x	n	x	x	x	n
CCCCN(CCCC)S(=O)(=O)c1ccc(C(=O)Nc2nnc(CSC)o2)cc1	n	n	10µM	n	u	n
SMILES	Giardia kill	Vif-A3F inh	MCF10A rerep	IL1B secr inh	SW480 rereplic	Vif-A3G inh
CC(C)=CC(=O)OCc1cc([N+](=O)[O-])cc2c1OCOC2	n	n	n	-52.9	n	n
CCC(=O)N1CCN(c2ccc(Cl)cc2NC(=O)c2cccc([N+](=O)[O-])c2)CC1	n	n	u	n	n	n
O=C(NCCc1ccccc1)C(=O)NCC(c1ccc2c(c1)OCO2)N1CCOCC1 (configuration not stated)	x	n	x	x	x	n
Cc1[nH]n(-c2ccccc2)c(=O)c1/C=N/NC(=O)COc1ccccc1[N+](=O)[O-]	n	n	u	n	13µM	n
COC(=O)Cn1cc(/C=C/c2cc[n+](C)cc2)c2ccccc21	n	u	n	n	n	n
CN(C)/[N+]([O-])=N/Oc1ccc([N+](=O)[O-])cc1C(F)(F)F	x	x	x	x	x	n
CCc1ccc(S(=O)(=O)Nc2c(NC3CCCCC3)c3ccccc3oc2=O)cc1	n	n	n	-63	u	n
COc1cc(OC)c(NC(=O)CN(C)S(=O)(=O)c2ccc3c(c2)CCCC(=O)N3)cc1Cl	x	n	x	x	x	n
